GBA mod: alters purified human glucocerebrosidase activity; purified enzyme, resorufin glucoside fluorescence (screen aimed at inhibitors), 20 min; Potency, µM; 1.1% of 48,000 active; in the data active = potency below about 15 µM; inconclusive = mostly about 16 µM to 33 µM;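 note: the screen sought inhibitors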
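Normal human glucocerebrosidase (0.2 nM final) was assayed with resorufin β-D-glucopyranoside (30 uM final) in 50mM citric acid/KH2PO4, 10mM sodium taurocholate, 0.01% tween-20, pH 5.9. Compounds were titrated; fluorescence (Ex 548, Em 600) read after 20 min at RT.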
PK Bst: alters activity of Bacillus stearothermophilus pyruvate kinase. purified pyruvate kinase, luminescence ATP production; ribose 5-phosphate activator present at AC10. Potency, µM. 1.2% of 51,000 active. AID 361; in the data active = potency below about 11 µM; inconclusive = mostly about 12 µM to 25 µM;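 the screen sought inhibitors and activators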;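 note: scaled between full activation by ribose 5 phosphate and full inhibition by luteolin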
An asterisk follows results filed as active; i = inactive; ? = inconclusive; · = not tested or not shown. Most compounds without a hit are left out; they make up all but 2.3% or so of the library. Potency is the fitted concentration of half-maximal effect.

SMILES | GBA mod | PK Bst
O=C(CCn1cnc2ccccc2c1=O)Nc1ccc2c(c1)OCCO2 | · | >57
COc1ccc(OCC(=O)Nc2ccc3c(c2)nc2n3CCSC2)cc1 | · | >57
CCc1nnc(NC(=O)C2CCN(S(=O)(=O)Cc3ccccc3)CC2)s1 | 4.3* | >57
COc1nc(-c2ccc(C)cc2)ccc1-c1noc(-c2cccnc2)n1 | 12* | >57
CCC(=O)N1CCN(c2ccc(NC(=O)c3cc4ccccc4o3)cc2Cl)CC1 | 3.2* | >57
COc1ccccc1CNC(=O)c1ccc(NS(=O)(=O)c2c(C)noc2C)cc1 | ? | >57
COc1ccc2nc(N3CCCC3)[nH]c2c1 | ? | >11
Cc1cc(C)nc(N2CCCC(C(=O)NCCc3ccccc3F)C2)n1 (stereo not given) | >77 | 3.2*
Cc1ccc(-c2nc3ccccc3c(=O)n2CCN2CCOCC2)cc1 | >77 | >57
CC(C)(Oc1ccc(Cl)cc1)C(=O)OCC(=O)N1CCCC1 | · | >57
O=S(=O)(Nc1ccc(N2CCCCC2)cc1)c1cccs1 | >77 | >57
Cc1ccc(NC(=O)c2ccccc2)s1 | >77 | 8.3*
c1ccc(-c2noc(-c3ccc4ccccc4c3)n2)cc1 | i | 3.7*
CN(C)c1ccc(C(c2nnnn2CCOC(=O)Nc2ccc(Cl)cc2)N2CCOCC2)cc1 (stereo not given) | >77 | >57
COc1cccc(C(=O)Nc2nc(-c3ccc(S(=O)(=O)N4CCOCC4)cc3)cs2)c1 | · | >57
Cc1cc2nc(NC3=NCN(Cc4ccc5c(c4)OCO5)CN3)nc(C)c2cc1C | >77 | >57
Cc1ccc(N(C(=O)Cn2nnc(-c3ccc(C)o3)n2)C(C(=O)NC2CCCC2)c2ccco2)cc1 (stereo not given) | >77 | >57
CN1CCN(c2c3c(c(C#N)c4nc5ccccc5n24)CCCC3)CC1 | · | >26
CCOC(=O)N1CCC(n2c(SCC(=O)Nc3nccs3)nc3ccsc3c2=O)CC1 | >77 | >57
CC(C)(C)OC(=O)N1CCN(c2ccc(NC(=O)c3cc4ccccc4oc3=O)cc2)CC1 | >77 | >57
CCOC(=O)c1c(N)sc(C(=O)Nc2ccc3c(c2)OCO3)c1C | >77 | 1*
CCCCC(=O)Nc1ccc(NC(=O)c2ccc3c(c2)OCO3)cc1OC | >77 | ·
CC(=O)Nc1cccc(-c2nc3ccccc3c(=O)o2)c1 | >77 | i
O=C(CN1CCN(c2ncccn2)CC1)N1CCN(C(c2ccccc2)c2ccccc2)CC1 | >77 | >57
O=C(Nc1ccc2c(c1)OCCO2)C1CCCN1S(=O)(=O)c1ccc(Cl)cc1 (stereo not given) | >77 | 11*
SMILES | GBA mod | PK Bst
c1nnc(NC2=NCCCCC2)s1 | >77 | >57
COC(=O)c1ccc(NC(=O)c2ccc(CN3CCOCC3)cc2)cc1 | · | >57
O=C(Nc1ccc(Br)c(Cl)c1)c1ccco1 | >77 | ·
COc1cc(NC(=O)CN2c3cccc4cccc(c34)S2(=O)=O)cc(OC)c1OC | >77 | 0.81*
O=C(c1ccco1)[C@@H]1[C@@H]2C(=O)N(c3ccc(F)cc3)C(=O)[C@@H]2C2c3ccccc3C=CN21 (stereo not given in full) | >77 | >57
O=S(=O)(Nc1cccc2ccccc12)N1CCCC1 | >77 | ·
Cc1cc(NC(=O)c2cc(C)on2)no1 | >77 | >57
CCOC(=O)N(C)c1ccc(C(O)(C(F)(F)F)C(F)(F)F)cc1 | ? | >57
COc1ccc(-c2onc3ccc(Cl)cc23)cc1OC | >77 | ·
Cc1ccc(-c2cn3c(n2)CCCC3)cc1 | >77 | >57
Fc1ccccc1N1CCN(c2nc3ccccc3n3nnnc23)CC1 | 13* | ·
O=S1(=O)N=C(Nc2nc3c(s2)CCCC3)c2ccccc21 | >77 | 4.5*
